Laboratory results published in PubChem BioAssay.
The other results are listed elsewhere or left out. Unmarked numbers belong to inactive results. Calls of active or inactive are those of the source. Cut-off read from the data, not from the text of the source: active = inhibition above about 40%; inactive = the rest.

What follows are molecules tested against Sphingosine 1-phosphate receptor 1 (Homo sapiens) (UniProt P21453) (assay: blockade of human S1P1 receptor – cell-based, counter-screen for S1P4 antagonist project (AID 1564;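 note: receptor stimulated with S1P near its EC80; 0% = agonist stimulated wells and 100% = vehicle only wells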)). Details: cell-based S1P1 antagonist counterscreen, at 4.98 µM, active compounds read high.
Chain of Sphingosine 1-phosphate receptor 1 (Homo sapiens) (P21453 whole entry, looked up): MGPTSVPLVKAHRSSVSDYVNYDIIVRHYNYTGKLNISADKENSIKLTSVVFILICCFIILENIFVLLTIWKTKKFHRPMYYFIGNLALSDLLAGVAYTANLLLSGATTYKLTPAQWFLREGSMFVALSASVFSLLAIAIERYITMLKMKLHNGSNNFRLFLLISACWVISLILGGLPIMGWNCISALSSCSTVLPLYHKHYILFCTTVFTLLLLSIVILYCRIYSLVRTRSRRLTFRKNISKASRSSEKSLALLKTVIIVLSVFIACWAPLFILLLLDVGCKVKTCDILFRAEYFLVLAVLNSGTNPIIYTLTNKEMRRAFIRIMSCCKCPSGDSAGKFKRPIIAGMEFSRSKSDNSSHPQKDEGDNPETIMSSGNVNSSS
`C[C@@H](NC(=O)OC(C)(C)C)c1nnc(S(=O)(=O)Cc2ccccc2)o1` was tested, and the inhibition was 36.6%. For `CCOC(=O)/C=C/C(=O)OCC(=O)NC(c1ccccc1)c1ccccc1`, the inhibition was 23.2%. `CNc1ccc(SC#N)cc1` showed an inhibition of -1.31%. Molecule `O=C(NC(Nc1nc2ccc([N+](=O)[O-])cc2s1)(C(F)(F)F)C(F)(F)F)c1ccccc1` has an inhibition of 26.4%. Work on `Cc1cc(C)nc(S/C=C/C(=O)c2ccccc2)n1` yielded an inhibition of 19.6%. In the case of `Cc1cc2oc(C(=O)Nc3c(C)n(C)n(-c4ccccc4)c3=O)c(C)c2cc1Cl`, the inhibition is reported as 19.1%. Molecule `O=C(CC(O)(C(F)(F)F)C(F)(F)F)Nc1ccc(Cl)c(Cl)c1` has an inhibition of 8.72%. `COc1ccc(-c2csc(NC3OC(=O)c4ccccc43)n2)cc1` (stereo unspecified) was tested, and the inhibition was -6.85%. With `O=C(/C=C/c1ccc(Cl)cc1Cl)c1cccnc1` the inhibition was 23.6%. With `CC(C)c1ccc(N2CCN(C(=O)c3ccccc3NC(=O)/C=C(\C(=O)O)c3ccccc3)CC2)cc1` the inhibition was 62.4% (active). For `Nc1nonc1-c1nc2ccccc2n1Cc1ccc(F)cc1`, the inhibition was 33%.
